Screens from PubChem.
The list is not random: actives were taken first. Their share in the collection is about 5%.
VACV Venus inh = vaccinia inhibition (Venus reporter); 330,000 compounds, 0.46% hits; AID 720580; Vaccinia virus Venus reporter expression, fluorescence; Potency, µM (doses to about 36.5 µM), hits mostly inhibitors; calls by dose curve; tested in A549 cells; note: nearly all actives have a fitted effect of over 30% in size
HCMV inh = human cytomegalovirus inhibition; HFF cells, HCMV-luciferase reporter, 72 h; active compounds read low; activity change, negative = inhibition, % at 57.5 µM; 410,000 compounds, 4.5% hits; AID 1259415; in the data active = activity change below about -60%; inconclusive = no clear call, values can overlap the other calls; inactive = above about -39%
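Cell-based, HFFs, 1000 cells/well, 16 h 37C; cpds in DMSO + HCMV-luc, MOI 1 PFU/cell; 72 h 37C; OneGlo luminescence after 5 min RT; norm. to buffer vs Salinomycin 10uM.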
TbPYK inhibitor = T. brucei pyruvate kinase inhibition; 410,000 compounds, 0.12% hits; TbPYK enzyme, Kinase-Glo Plus ATP luminescence, 45 min; Potency, µM (top dose mostly 76.8 µM), most hits filed as inhibitors; Q57TT1; note: nearly all actives have a fitted effect of over 50% in size
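Readout: single end-point luminescence (Kinase-Glo Plus, 10 min). Reaction conditions were TbPYK/substrate plus 130 uM ADP, 45 min at RT, pH 7.2 TEA buffer. No-enzyme wells served as controls, and data were normalized before concentration-response fitting.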
Vaccinia mCherry = inhibitors of vaccinia virus infection (mCherry reporter signal); Potency, µM (highest dose often 36.5 µM), hits mostly inhibitors; Vaccinia virus mCherry reporter infection, fluorescence; 310,000 compounds, 0.63% hits; calls by dose curve; tested in A549 cells; note: nearly all actives have a fitted effect of over 35% in size
LmPK inh = LmPK (Leishmania mexicana) enzyme inhibition | Q27686 | purified LmPK, Kinase-Glo ATP luminescence, 1 h | Potency, µM (highest dose often 57.5 µM), hits mostly inhibitors | 290,000 compounds, 0.37% hits | AID 1721
Target sequence (Q27686 whole entry, looked up): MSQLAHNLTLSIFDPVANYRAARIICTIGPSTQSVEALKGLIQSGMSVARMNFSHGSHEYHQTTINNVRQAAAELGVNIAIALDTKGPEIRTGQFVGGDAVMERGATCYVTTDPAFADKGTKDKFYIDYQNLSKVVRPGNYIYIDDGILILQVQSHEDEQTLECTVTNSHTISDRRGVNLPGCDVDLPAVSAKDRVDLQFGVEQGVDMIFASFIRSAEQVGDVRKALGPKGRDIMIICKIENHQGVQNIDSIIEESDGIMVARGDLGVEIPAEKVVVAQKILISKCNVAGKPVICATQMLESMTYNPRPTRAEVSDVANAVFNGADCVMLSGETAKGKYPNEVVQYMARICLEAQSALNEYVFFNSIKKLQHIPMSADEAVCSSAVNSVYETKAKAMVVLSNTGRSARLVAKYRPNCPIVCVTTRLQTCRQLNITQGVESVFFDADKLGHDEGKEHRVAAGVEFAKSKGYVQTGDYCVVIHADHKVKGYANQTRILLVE
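Purified LmPK (0.1 nM) with 0.5 mM PEP and 0.1 mM ADP in imidazole buffer pH 7.2 with MgCl2/KCl, 1 h at room temperature. ATP formed was read by luciferase luminescence and normalized to no-enzyme and uninhibited controls.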
Numbers stand for hits; n = inactive; u = inconclusive; x = no result shown; ! = not confirmed by another sample; [ ] = dose if it differs, or a comment. Unless noted, calls come from the whole dose curve; as a rule, active = well fitted curve in the direction sought with a large enough effect; inconclusive = small, poorly fitted or top-dose-only effect, or another doubt; inactive = no such curve, though single readings can be large; an effect the other way counts as inactive or inconclusive.

SMILES	VACV Venus inh	HCMV inh	TbPYK inhibitor	Vaccinia mCherry	LmPK inh
COc1cc2c(cc1OC)CN(Cc1ccc(F)cc1)CC2	n	n	n	n	n
CCOc1ccc(NC(=O)Nc2cccnc2)cc1	n	n	n	n	25µM
O=C(Nc1ccccc1)N(CCN1CCOCC1)Cc1cccc(Cl)c1	n	n	n	n	n
Cc1ccc(Cc2cnc(NC(=O)c3ccco3)s2)cc1	u	n	n	n	n
COc1ccc2c(c1)C(=O)N(c1ccc(C)cc1C)C(=O)C2	n	u	n	n	n
CCN(CC)Cc1c(O)ccc2c(=O)c(-c3ccccc3)coc12	x	n	n	x	n
CC(=O)N1CCc2cc(NC(=O)C3(C)CCN3Cc3ccccc3OC(F)F)ccc21 (stereo unspecified)	n	-61.0	n	u	x
CC(Oc1ccc(Cl)cc1Cl)c1nc(-c2ccc(NC(=O)c3cccnc3)cc2)no1 (stereo unspecified)	u	-72.3	n	x	n
N/C(=N\OC(=O)c1ccc(Cl)cc1)c1ccccn1	x	n	u	x	5.01µM
O=C(NCC1CCCO1)c1cccc(Oc2ccc([N+](=O)[O-])cc2)c1 (stereo unspecified)	n	-88	n	n	n
Cc1ccc(O)c(N=Cc2sc3ccccc3c2Cl)c1	n	n	n	u	n
O=C(COC(=O)/C=C/c1ccc(Cl)cc1)NCc1cccs1	n	n	n	n	x
COc1cc(/C=C2\SC(=S)N(NC(=O)c3ccccc3O)C2=O)ccc1O	n	n	n	n	n
CCN1C(=O)[C@@H]2[C@@H](c3ccc(SC4CCCCC4)cc3)N3CCC[C@@]3(C(=O)OC)[C@@H]2C1=O	n	n	n	n	x
Cc1ccc(C)c(N/C(N)=N/c2nc(C)cc(C)n2)c1	n	n	n	n	n
CCCCn1c(NC(=O)c2ccco2)c(S(=O)(=O)c2ccc(C)cc2)c2nc3ccccc3nc21	n	n	n	n	n
NCCCCCc1nnc(SCc2ccccc2Cl)o1	x	-76.2	n	x	n
CC(=O)Nc1ncc(Cc2cccc(Cl)c2)s1	n	n	n	n	n
CC(=O)/C(C#N)=C1\NC(=O)C(Cc2ccccc2Cl)S1 (stereo unspecified)	n	-95	n	u	n
Cn1c(=O)[nH]c(=O)c2c1nc(SCC(=O)O)n2Cc1ccccc1	x	n	u	x	n
CCCCCC1CCC(c2n[nH]c(=S)n2C)CC1 (stereo unspecified)	n	-82	u	n	n
O=C(/C=C/c1ccc([N+](=O)[O-])cc1)Nc1ncc([N+](=O)[O-])s1	x	-113.3	n	x	n
COc1cccc(/C=N/NC(=O)C[n+]2ccccc2)c1O	n	n	n	n	n
COc1ccc(CCN(C)C(=O)c2c(C)nn(-c3ccccc3)c2C)cc1OC	n	n	n	n	n
Nc1nc(SCc2ccc(Br)cc2)c2ncn(C3OC(CO)C(O)C3O)c2n1 (stereo unspecified)	n	-61.1	n	n	x
SMILES	VACV Venus inh	HCMV inh	TbPYK inhibitor	Vaccinia mCherry	LmPK inh
Cc1ccc(-c2nn(-c3ccccc3)cc2C=C2C(=O)CC(C)(C)CC2=O)cc1	n	n	u	n[1.46 µM]	n
CCCCOc1ccc(CSCCN)cc1Cl	x	n	n	x	n
COc1ccc(OC)c(N=c2ssnc2Cl)c1	n	n	28µM	n	n
CCOc1cc(/C=N/NC(N)=O)cc(Br)c1OCc1ccccc1	n	n	n	u	n
Cc1ccc(CNS(=O)(=O)NCc2ccccc2F)cc1	n	n	n	n	n
CCOC(=O)[C@]12Cc3ccccc3[C@H]1N(CCC(=O)OC)C(=O)c1ccccc12	n	-98	n	n	x
O=C(CCc1nnc2n(Cc3ccccc3Cl)c(=O)c3ccccc3n12)Nc1ccc(F)cc1	10µM	n	n	10µM	x
CN(CC(=O)Nc1ccccc1C(F)(F)F)C(=O)C1CCN(C(=O)c2ccc(Cl)cc2)CC1	n	n	n	n	x
O=[N+]([O-])c1cccc(-c2c(-c3ccccc3)ncc3cc(F)ccc23)c1	n	n	n	n	x
COc1ccc(OC)c(CCNC(=O)c2cc3c(=O)n(C)c4ccccc4c3n2C)c1	n	-105	n	n	x
CCC(CC)C(=O)Nc1nc(-c2ccc3c(c2)CCN3C(=O)C2CC2)c(C)s1	n	-102	n	x	n
COC(=O)C1Cc2c([nH]c3ccccc23)C(C(C)C)N1 (stereo unspecified)	n	x	n	n	n
Oc1ccccc1N=N/C(=N/Nc1ccccc1O)c1ccccc1	n	n	n	u	x
CCCCC[C@@H](C)N1C[C@@H](COCc2ccccc2)Oc2cc(N3CC[C@H](N(C)C)C3)ccc2S1(=O)=O	n	-63.3	n	n	x
Oc1cccc(C(O)CNCc2ccc(-c3ccccc3)cc2)c1 (stereo unspecified)	n	-61.9	n	n	n
Cc1ccccc1C(O)c1cccnc1 (stereo unspecified)	n	-61	n	n	n
CCOc1ccc(NC(=O)Cn2cc(C(=O)c3ccccc3)c(=O)c3cc4c(cc32)OCCO4)cc1	n	-104	n	n	x
COc1cccc(CN(C)C(=O)CNC(=O)c2ccc(-c3ccccc3)cc2)c1OC	n	-71	n	n	n
S=C(NCc1ccc2c(c1)OCO2)Nc1ccc2nsnc2c1	n	-66.3	n	n	n
O=C(CCl)c1cc2c3c(c1)CC(=O)N3CCC2	n	n	n	u	n
COc1ccc(OC)c(NC(=O)c2ccc3c(c2)c(C)c(C)n3Cc2ccc(F)cc2)c1	n	n	n[15.4 µM]	n	x
Cc1ccc(-c2nn(-c3ccccc3)cc2CN(C)C(=O)CCC(=O)O)cc1C	n	u	n	n	n
COc1ccc2nc(NC(=O)c3nc(S(=O)(=O)Cc4ccc(C)cc4)ncc3Cl)sc2c1	n	-100	n	n	x
O=c1[nH]c(/C(Cl)=C/c2cc(Cl)ccc2O)nc2cc(Cl)ccc12	n	-70.1	n	n	n
CCN(CC)CCNC(=O)c1cc(-c2ccc(Br)s2)nc2ccccc12	n[7.34 µM]	-94!	n	n[7.34 µM]	n
SMILES	VACV Venus inh	HCMV inh	TbPYK inhibitor	Vaccinia mCherry	LmPK inh
C=C(C(=O)c1ccccc1)C(C)CC(=O)c1ccccc1 (stereo unspecified)	n	-82.3	n	u	n
CCOc1ccccc1C=NNC(=O)C(=O)NN=Cc1ccccc1OCC	n	n	n	n	x
CC(Sc1ccc(S(=O)(=O)N2CCN(C)CC2)cn1)C(=O)NC1CCCCC1 (stereo unspecified)	x	u	n	x	x
O=C(NNC(=O)c1ccc([N+](=O)[O-])cc1C(=O)O)c1ccncc1	n	n	n	n	n
O=C(COc1ccccc1)Nc1nccs1	n	n	n	n	14µM
Cc1cccc(N2CCN(C(=O)c3ccc4c(c3)N(Cc3cccc(Cl)c3)C(=O)c3ccccc3S4(=O)=O)CC2)c1C	n	n	n	n	x
CC(C)n1cnc2c(Nc3ccc(F)c(Cl)c3)nc(NCCO)nc21	u	n	n	10µM	n
O=S(=O)(Nc1ccccc1F)c1ccc2nsnc2c1	n	n	n	n	n
Oc1ccc(Cl)cc1C1=NNC(c2cccs2)C1 (stereo unspecified)	n	n	n	u	n
